{"source": "the supplement of paper PMC9135407", "tested_on": "primary human hepatic stellate cells (donor 1)", "test": "scaled lipid accumulation score (0 = DMSO-like, 1 = nortriptyline-like); higher = stronger HSC inactivation (lipid re-accumulation), active = hit call of the paper", "conditions": "48 h", "key": {"[1]": {"conditions": "library stock concentration: 3.33 mM"}, "[2]": {"conditions": "library stock concentration: 10 mM"}, "[3]": {"conditions": "library stock concentration: 1 mM"}, "[4]": {"conditions": "library stock concentration: 80 uM"}, "[5]": {"conditions": "library stock concentration: 400 uM"}, "[6]": {"conditions": "library stock concentration: 2 mM"}}, "note": "Values joined by “and” are separate entries in the source; they are usually repeats but may differ in a detail not shown here. Equal values may be shown once. Where a name gives a salt, the structure may show the parent alone. Screen size: about 5,800 compounds; about 620 (11%) showed activity. Many of the other results were omitted from the sample, so actives are more common in it than they were. Unmarked numbers belong to inactive results.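 The calls were made as follows: active = score above a cut-off or among the top three wells of a plate; in these data no inactive exceeds 0.85.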", "data": [{"compound": "CC(C)N(C[C@H]1O[C@@H](n2cnc3c(N)ncnc32)[C@H](O)[C@@H]1O)[C@H]1C[C@@H](CCc2nc3cc(C(C)(C)C)ccc3[nH]2)C1", "values": [{"measurement": "scaled lipid accumulation score", "setting": "[1]", "result": "≤ 0"}, {"measurement": "scaled lipid accumulation score", "setting": "[2]", "result": 0.467}]}, {"compound": "CC(C)OC(=O)OCOP(=O)(CO[C@H](C)Cn1cnc2c(N)ncnc21)OCOC(=O)OC(C)C", "note": "[Tenofovir Disoproxil Fumarate]", "values": [{"measurement": "scaled lipid accumulation score", "setting": "[1]", "result": "≤ 0"}, {"measurement": "scaled lipid accumulation score", "setting": "[2]", "result": "≤ 0"}]}, {"compound": "CCc1c(Cl)c(O)c(Cl)c(O)c1C(=O)O[C@H]1[C@H](O)[C@H](OC)[C@H](OC/C2=C\\C=C\\C[C@H](O)/C(C)=C/[C@H](CC)[C@@H](O[C@@H]3OC(C)(C)[C@@H](OC(=O)C(C)C)[C@H](O)[C@@H]3O)/C(C)=C/C(C)=C/C[C@@H]([C@@H](C)O)OC2=O)O[C@@H]1C", "note": "[Fidaxomicin]", "values": [{"measurement": "scaled lipid accumulation score", "setting": "[1]", "result": "≤ 0"}, {"measurement": "scaled lipid accumulation score", "setting": "[2]", "result": 0.125}]}, {"compound": "COc1ccc(CCN(C)CCCOc2ccc(S(=O)(=O)c3c(C(C)C)c4ccccc4n3C)cc2)cc1OC", "values": [{"measurement": "scaled lipid accumulation score", "setting": "[2]", "result": 0.445}]}, {"compound": "CC(C)CC[C@@H](O)[C@@H](C)[C@H]1CC[C@H]2[C@@H]3CC=C4C[C@@H](O)CC[C@]4(C)[C@H]3CC[C@]12C", "note": "[22(R)-hydroxy Cholesterol]", "values": [{"measurement": "scaled lipid accumulation score", "setting": "[3]", "result": 0.045}]}, {"compound": "O=C1C[C@@H]2[C@@H](/C=C/[C@@H](O)COc3cccc(C(F)(F)F)c3)[C@H](O)C[C@@H]2O1", "note": "[Fluprostenol Lactone Diol]", "values": [{"measurement": "scaled lipid accumulation score", "setting": "[3]", "result": 0.003}]}, {"compound": "CC1=C(C(=O)Nc2cc3cn[nH]c3cc2F)C(c2ccc(C(F)(F)F)cc2)CC(=O)N1", "note": "(configuration not stated)", "values": [{"measurement": "scaled lipid accumulation score", "setting": "[4]", "result": 0.022}, {"measurement": "scaled lipid accumulation score", "setting": "[5]", "result": "≤ 0 and ≤ -0.005"}, {"measurement": "scaled lipid accumulation score", "setting": "[6]", "result": "0.014 and ≤ -0.005"}, {"measurement": "scaled lipid accumulation score", "setting": "[1]", "result": "≤ 0"}, {"measurement": "scaled lipid accumulation score", "setting": "[2]", "result": "≤ 0 and 0.096 and 0.308"}]}, {"compound": "C/C=C1\\NC(=O)[C@H]2CSSCC/C=C/[C@H](CC(=O)N[C@H](C(C)C)C(=O)N2)OC(=O)[C@H](C(C)C)NC1=O", "note": "[Romidepsin (FK228, Depsipeptide)]", "values": [{"measurement": "scaled lipid accumulation score", "setting": "[1]", "result": 0.521}, {"measurement": "scaled lipid accumulation score", "setting": "[2]", "result": 0.472}]}, {"compound": "C=CC(=O)Nc1cc(-n2c(=O)ccc3cnc4ccc(-c5ccc(NS(C)(=O)=O)cc5)cc4c32)ccc1C", "values": [{"measurement": "scaled lipid accumulation score", "setting": "[4]", "result": "≤ -0.001"}, {"measurement": "scaled lipid accumulation score", "setting": "[5]", "result": "≤ -0.001"}, {"measurement": "scaled lipid accumulation score", "setting": "[6]", "result": 0.003}, {"measurement": "scaled lipid accumulation score", "setting": "[2]", "result": 0.06}]}, {"compound": "C=CC(=O)Nc1cc(-n2c(=O)ccc3cnc4ccc(-c5cn[nH]c5)cc4c32)ccc1C", "values": [{"measurement": "scaled lipid accumulation score", "setting": "[4]", "result": "≤ 0"}, {"measurement": "scaled lipid accumulation score", "setting": "[5]", "result": "≤ 0"}, {"measurement": "scaled lipid accumulation score", "setting": "[6]", "result": 0.082}, {"measurement": "scaled lipid accumulation score", "setting": "[2]", "result": 0.662}]}, {"compound": "C=CC(=O)N1CCc2ccc(-n3c(=O)ccc4cnc5ccc(-c6cnn(C)c6)cc5c43)cc21", "values": [{"measurement": "scaled lipid accumulation score", "setting": "[2]", "result": "1.19 (active)"}]}, {"compound": "CCCCC(CC)CN=C(N)N=C(N)NCCCCCCNC(N)=NC(N)=NCC(CC)CCCC", "note": "(configuration not stated) [Alexidine hydrochloride]", "values": [{"measurement": "scaled lipid accumulation score", "setting": "[2]", "result": "≤ -0.027"}]}, {"compound": "CCCCCC1OC(O)CC1SC[C@H](NC(C)=O)C(=O)O", "note": "(some centres not stated) [4-hydroxy Nonenal Mercapturic Acid]", "values": [{"measurement": "scaled lipid accumulation score", "setting": "[3]", "result": "≤ 0"}]}, {"compound": "Nc1c(CC(=O)O)cccc1C(=O)c1ccccc1", "note": "[Amfenac Sodium Monohydrate]", "values": [{"measurement": "scaled lipid accumulation score", "setting": "[1]", "result": "≤ 0"}, {"measurement": "scaled lipid accumulation score", "setting": "[2]", "result": 0.019}]}, {"compound": "NC1(C(=O)N[C@@H](CCO)c2ccc(Cl)cc2)CCN(c2ncnc3[nH]ccc23)CC1", "values": [{"measurement": "scaled lipid accumulation score", "setting": "[4]", "result": 0.053}, {"measurement": "scaled lipid accumulation score", "setting": "[5]", "result": 0.049}, {"measurement": "scaled lipid accumulation score", "setting": "[6]", "result": 0.038}, {"measurement": "scaled lipid accumulation score", "setting": "[1]", "result": "≤ -0.009"}, {"measurement": "scaled lipid accumulation score", "setting": "[2]", "result": "≤ 0 and 0.178"}]}, {"compound": "NC1(Cc2ccc(Cl)cc2)CCN(c2ncnc3[nH]ccc23)CC1", "note": "[listing 1 of 2 here]", "values": [{"measurement": "scaled lipid accumulation score", "setting": "[2]", "result": "1.09 (active)"}]}, {"compound": "NC1(Cc2ccc(Cl)cc2)CCN(c2ncnc3[nH]ccc23)CC1", "note": "[listing 2 of 2 here]", "values": [{"measurement": "scaled lipid accumulation score", "setting": "[1]", "result": 0.47}]}, {"compound": "OCCNCCCOc1cccc(Cl)c1Cl", "note": "[2,3-DCPE (hydrochloride)]", "values": [{"measurement": "scaled lipid accumulation score", "setting": "[3]", "result": 0.049}]}, {"compound": "Cl.OCCNCCCOc1cccc(Cl)c1Cl", "note": "[2,3-DCPE hydrochloride]", "values": [{"measurement": "scaled lipid accumulation score", "setting": "[2]", "result": "1.14 (active)"}]}, {"compound": "O=C(c1cccs1)c1ccc(OCCCO)c(Cl)c1Cl", "note": "[homo-Tienilic Alcohol]", "values": [{"measurement": "scaled lipid accumulation score", "setting": "[3]", "result": 0.02}]}, {"compound": "O=Cc1cccc2[nH]ccc12", "note": "[4-formyl Indole]", "values": [{"measurement": "scaled lipid accumulation score", "setting": "[3]", "result": "≤ 0"}]}, {"compound": "CC(C)(C)Cn1c(N)nc2ccc(-c3[nH]c(C(C)(C)C)nc3-c3ccc(F)cc3)nc21", "values": [{"measurement": "scaled lipid accumulation score", "setting": "[1]", "result": 0.034}, {"measurement": "scaled lipid accumulation score", "setting": "[2]", "result": 0.268}]}, {"compound": "CC(C)(C)Cn1c(N)nc2ccc(-c3[nH]c(C(C)(C)C)nc3-c3ccc(F)cc3)nc21", "note": "[Ralimetinib]", "values": [{"measurement": "scaled lipid accumulation score", "setting": "[4]", "result": 0.033}, {"measurement": "scaled lipid accumulation score", "setting": "[5]", "result": 0.086}, {"measurement": "scaled lipid accumulation score", "setting": "[6]", "result": 0.076}, {"measurement": "scaled lipid accumulation score", "setting": "[2]", "result": 0.481}]}, {"compound": "O=C(O)CCC/C=C\\C[C@H]1[C@@H](O)CC(=O)[C@@H]1/C=C/[C@@H](O)COc1cccc(C(F)(F)F)c1", "note": "[11-keto Fluprostenol]", "values": [{"measurement": "scaled lipid accumulation score", "setting": "[3]", "result": "≤ 0"}]}, {"compound": "CN(C)C/C=C(/c1ccc(Br)cc1)c1cccnc1", "note": "[Zimelidine dihydrochloride monohydrate]", "values": [{"measurement": "scaled lipid accumulation score", "result": 0.454}]}, {"compound": "CCN(CC)C(=O)c1cccnc1", "values": [{"measurement": "scaled lipid accumulation score", "setting": "[2]", "result": 0.073}]}, {"compound": "CN(C)C/C=C(/c1ccc(Br)cc1)c1cccnc1.Cl.Cl", "note": "[Zimelidine dihydrochloride]", "values": [{"measurement": "scaled lipid accumulation score", "setting": "[2]", "result": "0.893 (active)"}]}, {"compound": "CN(C)C/C=C(/c1ccc(Br)cc1)c1cccnc1", "note": "[Zimelidine dihydrochloride]", "values": [{"measurement": "scaled lipid accumulation score", "setting": "library stock concentration: 5.1 mM", "result": 0.434}, {"measurement": "scaled lipid accumulation score", "setting": "[2]", "result": 0.178}]}]}
